Data from paper PMC8384837, “Expanding the binding specificity for RNA recognition by a PUF domain”.
Changes are numbered by the printed parent chain.

What was measured:
Assay in all cases: yeast three-hybrid, YBZ-1, SC-Leu-His + 0.5 mM 3-AT, 4 days
Details in all cases: tags: N-Gal4 AD-HA kept; label: inside an RPR1-promoter hybrid RNA with tandem MS2 sites; ssRNA
PUM1 PUF domain R3-VYY = PUM1 PUF domain R3-VYY (Homo sapiens, UniProt Q14671 828-1176, C935V;R936Y;Q939Y)
In short: (§1)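 Pumilio-1 PUF domain libraries, randomized at the three base-contacting residues of each repeat, were co-expressed with matching RNA elements from a centromeric plasmid in strain YBZ-1, which carries a LexA–MS2 coat fusion and a HIS3 reporter. Transformants grew for four days on SC-Leu (input) or on SC-Leu-His + 0.5 mM 3-AT (selection), and the repeat regions were PCR-amplified and Illumina-sequenced. The interaction score is the log change in variant frequency from input to selection. That logarithm is base 2, with a pseudocount of 1 where a variant was absent.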

PUM1 PUF domain R3-QPG = PUM1 PUF domain R3-QPG (Homo sapiens, UniProt Q14671 828-1176, C935Q;R936P;Q939G)
In short: as §1

PUM1 PUF domain R3-RIC = PUM1 PUF domain R3-RIC (Homo sapiens, UniProt Q14671 828-1176, C935R;R936I;Q939C)
In short: as §1

PUM1 PUF domain R6-WWA = target: T1, PUM1 PUF domain R6-WWA (Homo sapiens, UniProt Q14671 828-1176, N1043W;Y1044W;Q1047A)
T1 sequence: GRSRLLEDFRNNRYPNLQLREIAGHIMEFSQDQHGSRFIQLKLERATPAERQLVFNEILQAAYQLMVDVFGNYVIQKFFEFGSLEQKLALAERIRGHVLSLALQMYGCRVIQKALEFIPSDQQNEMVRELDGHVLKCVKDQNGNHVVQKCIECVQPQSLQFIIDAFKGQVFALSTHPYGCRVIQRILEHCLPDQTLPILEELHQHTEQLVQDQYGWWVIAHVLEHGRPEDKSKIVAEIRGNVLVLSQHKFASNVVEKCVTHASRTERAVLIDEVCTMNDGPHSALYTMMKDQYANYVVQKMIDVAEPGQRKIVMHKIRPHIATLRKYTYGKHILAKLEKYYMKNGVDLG
In short: as §1

PUM1 PUF domain R5-DWM = PUM1 PUF domain R5-DWM (Homo sapiens, UniProt Q14671 828-1176, C1007D;R1008W;Q1011M)
In short: as §1

PUM1 PUF domain R8-RWH = PUM1 PUF domain R8-RWH (Homo sapiens, UniProt Q14671 828-1176, N1122R;Y1123W;Q1126H)
In short: as §1

PUM1 PUF domain R4-CRV = PUM1 PUF domain R4-CRV (Homo sapiens, UniProt Q14671 828-1176, N971C;H972R;Q975V)
In short: as §1

PUM1 PUF domain R4-DYL = PUM1 PUF domain R4-DYL (Homo sapiens, UniProt Q14671 828-1176, N971D;H972Y;Q975L)
In short: as §1

PUM1 PUF domain R8-KFT = PUM1 PUF domain R8-KFT (Homo sapiens, UniProt Q14671 828-1176, N1122K;Y1123F;Q1126T)
In short: as §1

PUM1 PUF domain R6-FYA = target: T2, PUM1 PUF domain R6-FYA (Homo sapiens, UniProt Q14671 828-1176, N1043F;Q1047A)
T2 sequence: T1 sequence with W216F, W217Y
In short: as §1

PUM1 PUF domain R3-GHH = PUM1 PUF domain R3-GHH (Homo sapiens, UniProt Q14671 828-1176, C935G;R936H;Q939H)
In short: as §1

PUM1 PUF domain R5-GWL = PUM1 PUF domain R5-GWL (Homo sapiens, UniProt Q14671 828-1176, C1007G;R1008W;Q1011L)
Sequence of PUM1 PUF domain R5-GWL (Q14671 828-1176 C1007G/R1008W/Q1011L): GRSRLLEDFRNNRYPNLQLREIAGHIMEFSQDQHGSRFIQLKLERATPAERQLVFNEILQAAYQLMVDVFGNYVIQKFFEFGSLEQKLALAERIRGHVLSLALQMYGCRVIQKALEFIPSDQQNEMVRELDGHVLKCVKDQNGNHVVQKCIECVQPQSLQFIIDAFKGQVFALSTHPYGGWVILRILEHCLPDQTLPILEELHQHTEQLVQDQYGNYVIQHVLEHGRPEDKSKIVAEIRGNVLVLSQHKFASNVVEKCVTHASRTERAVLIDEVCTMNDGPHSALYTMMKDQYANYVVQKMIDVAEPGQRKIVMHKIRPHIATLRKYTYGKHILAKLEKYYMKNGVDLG
In short: as §1

PUM1 PUF domain R5-WGF = PUM1 PUF domain R5-WGF (Homo sapiens, UniProt Q14671 828-1176, C1007W;R1008G;Q1011F)
In short: as §1

PUM1 PUF domain R5-DME = PUM1 PUF domain R5-DME (Homo sapiens, UniProt Q14671 828-1176, C1007D;R1008M;Q1011E)
In short: as §1

PUM1 PUF domain R7-LFD = PUM1 PUF domain R7-LFD (Homo sapiens, UniProt Q14671 828-1176, S1079L;N1080F;E1083D)
In short: as §1

PUM1 PUF domain R4-DHN = PUM1 PUF domain R4-DHN (Homo sapiens, UniProt Q14671 828-1176, N971D;Q975N)
In short: as §1

PUM1 PUF domain R5-QCR = PUM1 PUF domain R5-QCR (Homo sapiens, UniProt Q14671 828-1176, C1007Q;R1008C;Q1011R)
In short: as §1

PUM1 PUF domain R5-DHS = PUM1 PUF domain R5-DHS (Homo sapiens, UniProt Q14671 828-1176, C1007D;R1008H;Q1011S)
In short: as §1

PUM1 PUF domain R6-LFT = target: T3, PUM1 PUF domain R6-LFT (Homo sapiens, UniProt Q14671 828-1176, N1043L;Y1044F;Q1047T)
T3 sequence: T1 sequence with W216L, W217F, A220T
In short: as §1

PUM1 PUF domain R4-WGD = PUM1 PUF domain R4-WGD (Homo sapiens, UniProt Q14671 828-1176, N971W;H972G;Q975D)
In short: as §1

“GGCUAGAACUAGUGGAUCCCCCGGCGCCCGGCGGCUCGAGCCCGGGUAAGUGUAAUUAGUCUGCAUGCCGCCGGGCGCCAUGCCUGCAGGUCGACUCUAGAAAACAUG” was tested, and the binding signal (PUM1 PUF domain R3-VYY) was 5.47 log2 enrichment (interaction score), the binding signal (PUM1 PUF domain R3-QPG) was 3.7 log2 enrichment (interaction score) and the binding signal (PUM1 PUF domain R3-RIC) was 3.78 log2 enrichment (interaction score).

For “GGCUAGAACUAGUGGAUCCCCCGGCGCCCGGCGGCUCGAGCCCGGGUAAGUGUAAAUAGUCUGCAUGCCGCCGGGCGCCAUGCCUGCAGGUCGACUCUAGAAAACAUG”, the binding signal (PUM1 PUF domain R6-WWA) was 4.79 log2 enrichment (interaction score), the binding signal (PUM1 PUF domain R5-DWM) was 2.57 log2 enrichment (interaction score) and the binding signal (PUM1 PUF domain R8-RWH) was 4.7 log2 enrichment (interaction score). For the same sequence, the binding signal (PUM1 PUF domain R4-CRV) was 2.54 log2 enrichment (interaction score), the binding signal (PUM1 PUF domain R4-DYL) was 6.7 log2 enrichment (interaction score) and the binding signal (PUM1 PUF domain R8-KFT) was 4.46 log2 enrichment (interaction score). The binding signal (PUM1 PUF domain R6-FYA) was 4.17 log2 enrichment (interaction score), the binding signal (PUM1 PUF domain R3-GHH) was 3.86 log2 enrichment (interaction score) and the binding signal (PUM1 PUF domain R5-GWL) was 2.66 log2 enrichment (interaction score).

For “GGCUAGAACUAGUGGAUCCCCCGGCGCCCGGCGGCUCGAGCCCGGGUAAGUGUGAAUAGUCUGCAUGCCGCCGGGCGCCAUGCCUGCAGGUCGACUCUAGAAAACAUG”, the binding signal (PUM1 PUF domain R5-WGF) was 4.79 log2 enrichment (interaction score), the binding signal (PUM1 PUF domain R5-DME) was 2.8 log2 enrichment (interaction score) and the binding signal (PUM1 PUF domain R5-GWL) was 3.27 log2 enrichment (interaction score).

“GGCUAGAACUAGUGGAUCCCCCGGCGCCCGGCGGCUCGAGCCCGGGUAAGUUUAAAUAGUCUGCAUGCCGCCGGGCGCCAUGCCUGCAGGUCGACUCUAGAAAACAUG” was tested, and the binding signal (PUM1 PUF domain R7-LFD) was 2.92 log2 enrichment (interaction score).

With “GGCUAGAACUAGUGGAUCCCCCGGCGCCCGGCGGCUCGAGCCCGGGUAAGUGUACAUAGUCUGCAUGCCGCCGGGCGCCAUGCCUGCAGGUCGACUCUAGAAAACAUG” the binding signal (PUM1 PUF domain R4-DHN) was 2.6 log2 enrichment (interaction score).

“GGCUAGAACUAGUGGAUCCCCCGGCGCCCGGCGGCUCGAGCCCGGGUAAGUGUUAAUAGUCUGCAUGCCGCCGGGCGCCAUGCCUGCAGGUCGACUCUAGAAAACAUG” was tested, and the binding signal (PUM1 PUF domain R5-QCR) was 3.91 log2 enrichment (interaction score), the binding signal (PUM1 PUF domain R5-DHS) was 4.63 log2 enrichment (interaction score) and the binding signal (PUM1 PUF domain R5-GWL) was 3.36 log2 enrichment (interaction score).

With “GGCUAGAACUAGUGGAUCCCCCGGCGCCCGGCGGCUCGAGCCCGGGUAAGUGAAAAUAGUCUGCAUGCCGCCGGGCGCCAUGCCUGCAGGUCGACUCUAGAAAACAUG” the binding signal (PUM1 PUF domain R6-WWA) was 2.47 log2 enrichment (interaction score) and the binding signal (PUM1 PUF domain R6-LFT) was 6.33 log2 enrichment (interaction score).

With “GGCUAGAACUAGUGGAUCCCCCGGCGCCCGGCGGCUCGAGCCCGGGUAAGUGUCAAUAGUCUGCAUGCCGCCGGGCGCCAUGCCUGCAGGUCGACUCUAGAAAACAUG” the binding signal (PUM1 PUF domain R5-QCR) was 4.97 log2 enrichment (interaction score).

For “GGCUAGAACUAGUGGAUCCCCCGGCGCCCGGCGGCUCGAGCCCGGGUAAGUGUAUAUAGUCUGCAUGCCGCCGGGCGCCAUGCCUGCAGGUCGACUCUAGAAAACAUG”, the binding signal (PUM1 PUF domain R4-DHN) was 4.74 log2 enrichment (interaction score) and the binding signal (PUM1 PUF domain R4-WGD) was 4.21 log2 enrichment (interaction score).

“GGCUAGAACUAGUGGAUCCCCCGGCGCCCGGCGGCUCGAGCCCGGGUAAGCGUAAAUAGUCUGCAUGCCGCCGGGCGCCAUGCCUGCAGGUCGACUCUAGAAAACAUG” was tested, and the binding signal (PUM1 PUF domain R8-RWH) was 5.97 log2 enrichment (interaction score).
